# PubChem BioAssay
# Assay: MRP1 drug-resistance reversers in H69AR cells – cell-based, doxorubicin co-treatment, pilot screen (AID 601)
# Conditions: H69AR cells, CellTiter-Glo, 72 h; compound alone cytotoxicity; at 10 µM
row,Structure (SMILES),viability
1,CCO/C([O-])=N/c1c[n+](N2CCOCC2)no1,86.7%
2,N#Cc1cnc(SCCc2ccccc2)nc1N,97.8%
3,CCCC1Cc2c(sc3ncnc(N)c23)CO1 (stereo unspecified),90.9%
4,Cn1c(=O)c2c(nc(Br)n2CCSc2nnnn2-c2ccccc2)n(C)c1=O,80.4%
5,CCn1cc(C(=O)NCc2ccco2)c(=O)c2cc(F)c(N3CCN(C(=O)c4ccco4)CC3)cc21,58.6%
6,COc1ccc(C)cc1-n1nnnc1SC/C(O)=C(\C#N)c1nc2ccccc2[nH]1,85.2%
7,Cc1cnc(NC(=O)CSc2nnc(-c3ccccc3)n2Cc2ccccc2)s1,90.2%
8,CCN(CC)CCCNc1oc(-c2cccc(Cl)c2)nc1C#N,76.6%
9,COc1cccc(NC(=O)C2CCCN2C(=O)Nc2cccc(F)c2)c1 (stereo unspecified),103%
10,CN(C)CCC=C1c2ccccc2CCc2ccccc21,82.3%
11,Cc1ccc(-c2nn[nH]n2)cc1,107%
12,CCn1c(SCC(=O)Nc2ccc3c(c2)OCO3)nnc1-c1cnccn1,95.4%
13,c1ccc(-c2cnc(CSc3ncnc4sccc34)o2)cc1,96.9%
14,CCOC(=O)C1=C[C@]2(CC)CCCN3CCc4c(n1c1ccccc41)[C@@H]32,80.1%
15,NCc1ccc(S(N)(=O)=O)cc1,102%
16,COC(=O)c1cc(S(=O)(=O)N2CCOCC2)c(N2CCOCC2)cc1N1CCOCC1,85.5%
17,CSc1oc(-c2ccccc2)nc1S(=O)(=O)c1ccc(F)cc1,82.6%
18,Cc1c(NC(=O)CCc2ccc(S(=O)(=O)N3CCOCC3)cc2)c(=O)n(-c2ccccc2)n1C,100%
19,CC(C)N(C(=O)N1CCC(c2nc(-c3ccncc3)no2)CC1)C(C)C,102%
20,CCOC(=O)C1(CC)NC(c2cccc(F)c2)C2C(=O)N(CC)C(=O)C21 (stereo unspecified),97.6%
21,CCCCN1C(=O)C2C(C(=O)Nc3cccc(OC)c3)C3C=CC2(O3)C1C(=O)NC1CCCCC1C (stereo unspecified),82.1%
